High-throughput results deposited in PubChem BioAssay by National Center for Advancing Translational Sciences (NCATS).
Only some compounds are listed: those with a hit (about 2.3% of all), similar ones and a draw of the others.
Pol iota inh: blocks human DNA polymerase iota activity. Pol iota fluorescent replication assay, 10 min. Potency, µM (series often up to 115 µM), actives largely listed as inhibitors. 390,000 tested, 1% active
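Fluorescent replication assay read twice, at 0 min and 10 min after adding 50 nM (final) substrate. Enzyme (10 nM) and compounds were first incubated 15 min at room temperature; enzyme-free buffer wells were negative controls.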
Pol beta inh: inhibitors of human DNA polymerase beta; P06746; Pol beta primer extension/strand displacement, fluorescence kinetic; Potency, µM (series often up to 114 µM), most hits filed as inhibitors; 340,000 tested, 1.3% active; AID 485314
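Values derive from four-parameter Hill fits of normalized kinetic data: reads at 0 and 10 min following addition of 50 nM substrate to 10 nM Pol beta preincubated 15 min with compound.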
POLK inh: DNA polymerase kappa (human) inhibition. Q9UBT6. purified Pol kappa, fluorescent DNA synthesis assay, 10 min. Potency, µM (highest dose often 107 µM), hits mostly inhibitors. 400,000 tested, 0.53% active
Target sequence (Q9UBT6 whole entry, looked up): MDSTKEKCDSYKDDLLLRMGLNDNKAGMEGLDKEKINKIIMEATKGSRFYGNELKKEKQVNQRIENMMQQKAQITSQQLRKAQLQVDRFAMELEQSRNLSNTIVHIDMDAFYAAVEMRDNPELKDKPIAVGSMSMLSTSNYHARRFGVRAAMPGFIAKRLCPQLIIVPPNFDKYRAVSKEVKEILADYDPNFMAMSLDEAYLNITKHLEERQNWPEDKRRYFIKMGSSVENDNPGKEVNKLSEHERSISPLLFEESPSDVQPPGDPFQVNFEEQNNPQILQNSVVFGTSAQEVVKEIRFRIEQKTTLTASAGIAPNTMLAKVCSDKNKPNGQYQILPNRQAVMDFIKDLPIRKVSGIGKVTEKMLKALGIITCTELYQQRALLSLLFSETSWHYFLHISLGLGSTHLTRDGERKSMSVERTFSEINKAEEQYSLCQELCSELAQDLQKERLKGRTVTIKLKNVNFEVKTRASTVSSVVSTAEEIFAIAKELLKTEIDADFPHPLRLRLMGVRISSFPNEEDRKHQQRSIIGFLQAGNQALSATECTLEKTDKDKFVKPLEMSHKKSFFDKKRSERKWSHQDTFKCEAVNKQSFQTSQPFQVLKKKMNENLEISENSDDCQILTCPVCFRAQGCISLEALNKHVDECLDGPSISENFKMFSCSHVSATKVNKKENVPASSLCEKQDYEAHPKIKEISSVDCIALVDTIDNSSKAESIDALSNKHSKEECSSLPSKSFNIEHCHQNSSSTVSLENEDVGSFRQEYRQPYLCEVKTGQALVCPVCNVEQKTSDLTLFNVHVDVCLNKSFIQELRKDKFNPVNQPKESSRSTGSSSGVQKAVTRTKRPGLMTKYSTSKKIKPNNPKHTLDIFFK
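10 nM Pol kappa preincubated 15 min at room temperature with compounds, then reaction started with substrate at 50 nM final. Fluorescence read kinetically at 0 and 10 min; buffer-only wells served as negative control.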
WRN inhibitor: inhibitors of human WRN helicase | WRN helicase unwinding, fluorescent forked duplex, kinetic | AID 651768 | Q14191 | Potency, µM (doses to about 114 µM), actives largely listed as inhibitors | 360,000 tested, 0.46% active; note: nearly all actives have a fitted effect of over 55% in size
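Kinetic fluorescence helicase assay: unwinding of a quenched forked DNA duplex (100 nM final) with 2 mM ATP final raises red fluorescence (525/598 nm). Compounds sat 15 min at room temperature with 20 nM WRN beforehand.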
Pol eta inh: DNA polymerase eta (human) inhibition; recombinant Pol eta, fluorescent DNA replication assay; 390,000 tested, 1.2% active; Potency, µM (series often up to 114 µM), usual class: inhibitors
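Pol eta at 10 nM preincubated with compounds 15 min at room temperature; reaction started with fluorescent substrate (50 nM final) and read kinetically at 0 and 10 min.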
Each line names hits and unclear results; the compound was inactive in the other large screens. Calls come from the whole dose curve; as a rule, active = well fitted curve in the direction sought with a large enough effect; inconclusive = small, poorly fitted or top-dose-only effect, or another doubt; inactive = no such curve, though single readings can be large; an effect the other way counts as inactive or inconclusive.

Cc1nn(CCCC(=O)NCc2ccccc2)c(=O)c2c1sc1ccccc12	Pol iota inh inconclusive, Pol beta inh 79.4µM, POLK inh inconclusive (no result: WRN inhibitor, Pol eta inh)
COc1ccc(N2CCN(S(=O)(=O)c3ccc(-n4cnnn4)c(C)c3)CC2)cc1	Pol iota inh inconclusive, Pol beta inh 28µM, POLK inh inconclusive, WRN inhibitor inconclusive, Pol eta inh 32µM
CCSc1ncc(Cl)c(C(=O)Nc2sc3c(c2C(=O)NCCOC)CCCC3)n1	none (no result: Pol beta inh, WRN inhibitor, Pol eta inh)
CCN(CC)c1ccc(C(=C2C=CC(=[N+](CC)CC)C=C2)c2ccccc2)cc1	WRN inhibitor 45µM (no result: Pol beta inh)
Cc1ccc(C(=O)/C=C/N(C)C)o1	none
CSc1nsc(/C=C/Nc2ccc(O)cc2C)c1C#N	Pol iota inh 25.1µM, WRN inhibitor inconclusive
CC(C)(C)c1cc(-c2csc(Nc3ccccc3)[n+]2Cc2ccc(C(=O)O)cc2)cc(C(C)(C)C)c1O	Pol iota inh inconclusive, WRN inhibitor inconclusive, Pol eta inh 32µM
COc1ccc2nc(N3CCCCC3)c(/C=C3\SC(=S)NC3=O)cc2c1	WRN inhibitor inconclusive, Pol eta inh 35.5µM
O=C(O)CCn1cnc2onc(-c3ccccc3Cl)c2c1=O	Pol beta inh 22µM (no result: WRN inhibitor)
O=C(N/N=C/c1cccnc1)c1cc2c(ccc3ccccc32)o1	Pol iota inh inconclusive, Pol beta inh 11µM, Pol eta inh inconclusive
CC(C)(C)N/N=C1\CC(c2ccccc2)Oc2ccccc21 (stereo unspecified)	none
CC1=NN(c2ccc(Br)cc2)C(=O)/C1=C/c1cccs1	none
O=C1COCCN1	none (no result: Pol beta inh, WRN inhibitor, Pol eta inh)
C#CCOCCOCCOCCNc1nc(N2CCN(C(=O)[C@H](Cc3ccc(O)cc3)n3cc([C@@H](N)C(C)CC)nn3)CC2)nc(N2CCN(C(=O)[C@H](Cc3cc4ccccc4[nH]3)n3cc([C@@H](N)Cc4ccc(O)cc4)nn3)CC2)n1 (stereo partly specified)	none (no result: Pol iota inh, POLK inh, WRN inhibitor, Pol eta inh)
NC(N)=NCCC[C@@H](N)C(=O)NCC(=O)N[C@@H](CC(=O)O)C(=O)N[C@@H](Cc1c[nH]c2ccccc12)C(=O)O	none (no result: Pol iota inh, Pol beta inh, WRN inhibitor, Pol eta inh)
C(=C\c1ccnc2ccccc12)/c1ccccc1	none (no result: Pol beta inh, WRN inhibitor, Pol eta inh)
C#CCNC(=O)C1=C[C@H](c2ccc(C#C)cc2)C[C@H](OCc2ccc(CO)cc2)O1	Pol iota inh inconclusive, POLK inh inconclusive, Pol eta inh 45µM (no result: Pol beta inh)
Cc1cc(C)cc(NC2=CC(c3cccc(F)c3)N(c3cc(C)cc(C)c3)C2=O)c1 (stereo unspecified)	none (no result: WRN inhibitor, Pol eta inh)
CCOc1ccc2nc3cc(NCc4ccc(OC)cc4)ccc3c(N)c2c1	Pol beta inh 28.2µM, WRN inhibitor 35.5µM, Pol eta inh 79.4µM
O=C(N/N=C/c1cccnc1)c1cc2ccccc2o1	Pol iota inh inconclusive
O=C1CCc2cc(-c3csc(-c4ccc(O)cc4)n3)ccc2N1	POLK inh inconclusive (no result: Pol beta inh, WRN inhibitor, Pol eta inh)
CCCCCC1CCNCC1	none (no result: Pol beta inh, WRN inhibitor, Pol eta inh)
COC(=O)c1sccc1S(=O)(=O)N1CCN(c2cccc(C)c2C)CC1	none (no result: WRN inhibitor)
CCCn1cc(S(=O)(=O)c2cccc(Cl)c2)c(=O)c2cc(F)c(N3CCOCC3)cc21	none (no result: WRN inhibitor)
Cc1ccc(S(=O)(=O)N2CCCCC2)cc1NC(=O)CCc1nc2ccccc2c(=O)[nH]1	Pol iota inh inconclusive, Pol eta inh 28µM (no result: Pol beta inh)
O=C1SC(SCc2ccccc2)=N/C1=C\c1ccco1	Pol iota inh 11µM, Pol beta inh 35µM, POLK inh 32µM, WRN inhibitor 50µM, Pol eta inh 79µM
CCOC(=O)/C=C1\CN(Cc2ccc(OC)cc2)S(=O)(=O)c2ccc(C(F)(F)F)cc21	Pol iota inh inconclusive (no result: Pol beta inh, WRN inhibitor, Pol eta inh)
CC(C)(C)NC(=O)COC(=O)c1c2c(nc3ccccc13)CCC2	Pol iota inh inconclusive, Pol beta inh 44.7µM, Pol eta inh 50.1µM
